TEAD-YAP block: TEAD-YAP interaction inhibition. inhibition, % at 9.12 µM. HEK-TIYL cells, TEAD-Gal4/YAP UAS-luciferase luminescence. 640,000 tested, 1.4% active. AID 1259422; in the data active means inhibition above about 32%;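 further: 0% = median of test compound wells and 100% = reference inhibitor wells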
GPR151 activ: human GPR151 activation; PathHunter beta-arrestin GPR151 cells, luminescence; Q8TDV0; activation, % at 11.2 µM; 650,000 tested, 1% active; in the data active means activation above about 4.9%;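 further: 0% = median of compound wells and 100% = cells with positive control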
MITF primary: inhibitors of human MITF; inhibition, % at 2.6 µM; AlphaScreen MITF homodimerization, bead proximity signal; 650,000 tested, 0.91% active; AID 1259374; O75030; in the data active means inhibition above about 50%;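 further: 0% = vehicle wells with protein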
Target sequence (O75030 whole entry, looked up): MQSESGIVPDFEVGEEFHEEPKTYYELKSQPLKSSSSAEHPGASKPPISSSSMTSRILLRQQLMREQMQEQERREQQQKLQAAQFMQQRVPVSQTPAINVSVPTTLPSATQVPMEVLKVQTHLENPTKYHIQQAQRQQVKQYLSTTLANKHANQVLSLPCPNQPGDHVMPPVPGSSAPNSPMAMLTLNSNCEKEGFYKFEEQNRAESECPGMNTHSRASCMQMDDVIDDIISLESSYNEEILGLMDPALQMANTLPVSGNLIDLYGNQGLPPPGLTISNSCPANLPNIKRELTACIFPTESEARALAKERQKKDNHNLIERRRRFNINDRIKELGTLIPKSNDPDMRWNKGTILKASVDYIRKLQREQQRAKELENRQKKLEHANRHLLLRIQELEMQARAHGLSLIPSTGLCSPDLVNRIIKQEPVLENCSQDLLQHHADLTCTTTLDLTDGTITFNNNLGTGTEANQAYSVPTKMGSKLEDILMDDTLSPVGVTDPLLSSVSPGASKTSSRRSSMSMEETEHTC
FBW7 act: activators of human E3 ligase FBW7. 650,000 tested, 0.13% active. AID 1259310. AlphaScreen FBW7–phospho-cyclin E peptide binding, activator screen. normalized activity (activation), % at 26.1 µM; in the data active means normalized activity above about 1.9%;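 further: purified mutant Fbw7 with reduced substrate affinity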
GPR151 confirm: human GPR151 activation, confirmation screen. shares compounds with GPR151 activ. GPR151 PathHunter beta-arrestin cells, luminescence, 90 min; % of EA-reagent control over plate median. activation, % at 11.2 µM. 6,700 tested, under 10 active;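 active means mean percent activation across replicates above the confirmation screen cutoff of 4.91%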
GPR119 ag: GPR119 activation, counter-screen for GPR151 activators; shares compounds with GPR151 activ; GPR119 PathHunter beta-arrestin cells, luminescence, 90 min; 0 = compound-well median, 100 = enzyme-acceptor control; activation, % at 11.2 µM; 6,700 tested, 0.3% active;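 active means mean percent activation in the counterscreen above 29.09%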;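 further: counterscreen on off-target GPR119 to flag nonselective hits from the GPR151 activator screen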
Starred values were filed as active, the others as inactive; x = not tested or not shown. This is a sample that favours compounds with a hit; in the whole collection about 3.5% have one here.

SMILES	TEAD-YAP block	GPR151 activ	MITF primary	FBW7 act	GPR151 confirm	GPR119 ag
N#C/C(=C\Nc1ccc(F)c([N+](=O)[O-])c1)c1nc(-c2cccc([N+](=O)[O-])c2)cs1	-3.4	8.8*	-7.8	0.0	-0.6	4.1
Clc1ncc2c3c(sc2n1)CCCC3	1.7	0.1	3.4	0.2	x	x
CC1=NN(c2cc(Cl)ccc2Cl)C(=O)/C1=C\c1cccn1-c1ccc(S(N)(=O)=O)cc1	-3.2	-0.8	5.6	-0.2	x	x
O=C(CSc1nnnn1-c1ccccc1)Nc1cccc(O)c1	-4.5	-0.3	-3.3	-0.1	x	x
COc1ccc(CNC(=O)c2sc3cnccc3c2-n2cccc2)cc1	54.9*	5.2*	4.5	-0.1	1.1	2.5
COc1cc(NC(=O)c2ccnc(N3CCOCC3)c2)cc(OC)c1OC	-7.8	-0.2	7.0	0.0	x	x
COc1ccc(C)cc1-n1cnc2cc(C(=O)O)ccc21	-3.7	7.7*	3.8	0.1	-0.6	2.7
CCOc1ccc(NC(=O)c2ccc([N+](=O)[O-])cc2Cl)cc1	-27.0	6.4*	1.9	-0.2	-1.0	-7.6
CC(=O)Nc1cccc(NC(=O)COc2cccc3ccc(N4CCCC4)nc23)c1	31.0	5.3*	18.6	0.2	-0.4	7.4
CC(C)CCNC(=O)C(Cc1ccccc1)NS(=O)(=O)c1ccc(F)cc1 (configuration not stated)	6.0	4.9*	9.4	0.0	-0.9	-5.9
Cc1ccc2nc(-c3ccc(NC(=O)CN(c4ccccc4)S(=O)(=O)c4ccccc4)cc3)sc2c1	-26.1	-0.5	11.4	-0.1	x	x
CC(=O)c1ccc(NC(=O)c2cc(-n3cnnc3)ccc2Cl)cc1	13.2	2.4	5.8	-0.1	x	x
COc1cc(NC(=O)c2sc3nc4n(c(=O)c3c2C)CCCC4)cc(OC)c1OC	-8.3	11.7*	-6.2	0.0	0.4	-1.2
Cc1ccc(SCC(=O)Nc2sccc2C(N)=O)c(C)c1	-57.1	0.9	8.8	0.2	x	x
CC(=O)c1ccc(Cc2cnc(N)s2)cc1	8.3	8.9*	4.7	0.0	-1.2	5.6
O=C(CCC1CCCC1)Nc1ccc2c(c1)C(=O)NCCO2	-62.5	-0.7	5.7	0.1	x	x
CCCNC(=O)c1ccc2c(c1)N(Cc1ccccc1F)C(=O)CS2	6.2	-0.8	6.4	0.9	x	x
Cc1ccccc1NC(=S)NC(=O)CCCCCN1C(=O)c2ccccc2C1=O	8.5	-1.1	-1.1	-0.1	x	x
Cn1ccnc1SCCNC(=O)CC1C(=O)NCCN1CC1CCCCC1 (configuration not stated)	9.9	7.6*	15.3	0.1	0.1	6.1
Cc1cc(C)c(NC(=O)CSc2nc(C)cc(=O)[nH]2)c([N+](=O)[O-])c1	-10.7	8.2*	-0.8	-0.2	-1.0	-10.7
COc1ccc(/C(N)=N/OC(=O)c2ccccc2C)cc1OC	-66.1	-1.6	1.8	-0.1	x	x
CC1Cc2ccccc2N1C(=O)CNCCCN(C)C (configuration not stated)	11.1	0.1	9.4	0.1	x	x
COc1ccc(-c2nc(NC3CCN(Cc4ccccc4)CC3)c3ncn(C4CCCCC4)c3n2)cc1	-0.8	5.8*	1.9	0.0	-0.7	-7.7
CC1(C)NC(=O)N(CCOCCOc2ccc3ccccc3c2Br)C1=O	-32.4	5.5*	-4.6	0.1	-0.2	-10.5
O=C(Nc1ccc2oc(=O)ccc2c1)c1ccc([N+](=O)[O-])cc1Cl	16.1	9.0*	6.2	-0.1	0.7	-3.6
SMILES	TEAD-YAP block	GPR151 activ	MITF primary	FBW7 act	GPR151 confirm	GPR119 ag
CCCNc1nc(Nc2nccc3ccccc23)ncc1C	39.2*	5.1*	0.2	0.2	0.3	-1.3
CN(C)CCNC(=O)C(=O)NCC1OCCN1S(=O)(=O)c1cccs1 (configuration not stated)	5.6	6.3*	-15.8	1.2	0.5	3.9
O=C(N/N=C/c1cccc([N+](=O)[O-])c1)c1cc(Br)ccc1O	-14.7	2.9	10.3	0.1	x	x
COc1ccccc1NC(=O)c1cc2ccccc2oc1=Nc1ccc(Cl)cc1Cl	-19.2	9.2*	-1.8	-0.2	0.4	9.1
Cc1cccc(C)c1-n1nnnc1C1(N2CCOCC2)CCCC1	4.8	0.3	19.3	0.2	x	x
CCOC(=O)c1c(NC(=O)CSc2nc3ccccc3[nH]2)sc2c1CCN(C)C2	6.5	2.6	-1.5	0.2	x	x
COc1cc(/C=C2\SC(NC(C)=O)=NC2=O)ccc1OCc1ccc([N+](=O)[O-])cc1	-13.7	1.0	-1.2	-0.2	x	x
COc1cc([C@@H]2c3cc4c(cc3C(OC3O[C@@H]5COC(C)O[C@H]5[C@H](O)[C@H]3O)C3COC(=O)[C@@H]32)OCO4)cc(OC)c1O (some centres not stated)	-26.1	0.2	7.7	0.1	x	x
COc1cc(C)ccc1OCc1cc(C(=O)N2CCSCC2)no1	-76.0	6.0*	-7.5	-0.1	0.2	-0.2
Cc1ccc(NC(=O)CSc2nc3[nH]ncc3c(=O)n2-c2ccc(Br)cc2)cc1Cl	22.2	7.5*	-7.0	-0.1	0.2	9.5
O=C(Nc1ccccc1F)N1CCN(c2ccc(Nc3ccccn3)nn2)CC1	3.8	2.0	32.7	-1.2	x	x
O=C(CCCn1c(SCc2nc3ccccc3[nH]2)nc2ccsc2c1=O)NCCc1ccccc1	-6.1	-1.4	2.6	0.1	x	x
Cc1c(S(=O)(=O)N2CCN(c3ccccc3)CC2)c(=O)n(C)c(=O)n1C	8.3	8.2*	7.5	-0.4	1.1	4.5
CCOC(=O)c1c(NC(=O)c2cnn3c(C(F)(F)F)cc(-c4ccccc4)nc23)sc2c1CCC(C(C)(C)C)C2 (configuration not stated)	2.3	0.6	8.0	1.0	x	x
CCOC(=O)C[n+]1c(C)sc2ccc(OC)cc21	21.4	6.1*	-4.5	0.0	-0.3	0.3
CC(=O)NCC1Cc2cccc(-c3ccc(S(C)(=O)=O)cc3)c2O1 (configuration not stated)	6.4	7.3*	8.5	-0.1	0.2	11.9
N#CCSc1ncnc2c1cnn2-c1ccc(F)cc1	-36.1	-1.8	7.0	0.1	x	x
C=CCc1ccccc1OCCOc1ccc([N+](=O)[O-])cc1/C=N/NC(N)=O	-1.1	6.2*	-3.9	-0.2	-0.3	-7.2
COCCNc1c(-c2ccc(C)cc2)c(=O)c1=O	-1.7	2.5	-3.3	-0.2	x	x
O=C(COc1ccc(C(=O)N2CCN(CCc3ccccc3)CC2)cc1)C1CC1	2.8	5.1*	15.1	0.2	-1.0	7.3
CC(C)(C)NC(=O)N1CCC2(CC1)OCc1cc(F)ccc1O2	0.9	0.2	-3.9	-0.2	x	x
Nc1nc(Nc2ccc(Oc3ccccc3)cc2)cc(-c2csc3ccccc23)n1	52.0*	6.7*	5.2	0.0	0.1	1.6
CCOP(=O)(OCC)c1nc(/C=C/c2ccccc2)oc1N1CCCCC1	2.5	3.2	-1.4	0.3	x	x
COc1cccc(/C=C2\SC(N3CCCCCC3)=NC2=O)c1OC	-23.8	1.3	19.0	-0.1	x	x
COCCCNC(=O)C(C)N(c1ccc(Oc2ccccc2)cc1)S(C)(=O)=O (configuration not stated)	4.7	0.1	-6.8	-0.1	x	x

Screening results: PubChem, The Scripps Research Institute Molecular Screening Center
